Values without a mark were called inactive. Active and inactive are the calls of the source. The call rests on the fitted dose curve; in most records, active means well fitted inhibition curve with a large enough effect; inconclusive means small, poorly fitted or top-dose-only effect; inactive means flat fitted curve, though single readings scatter.
molecular target: Luciferin 4-monooxygenase (Photinus pyralis) (UniProt P08659); test: Primary firefly luciferase (FLuc) qHTS assay for identification of artifact compounds. (AID 1845220); conditions: purified firefly luciferase, luminescence, 5 min; series mostly up to 54.1 µM; activity change, negative = inhibition: at the top concentration; further: nearly all actives have a fitted effect of over 60% in size;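 on activity change, negative = inhibition: plate controls were DMSO vehicle for no effect and no enzyme for full effect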
How it was run: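 qHTS, 15 min compound preincubation with substrate (10 uM luciferin, 10 uM ATP) at RT, then 10 nM FLuc; 5 min; luminescence; % inhibition vs no-enzyme/DMSO controls, 4-parameter Hill fit.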

Question: Which “activity change, negative = inhibition” value does the source give for `C=C1CC23CC1CCC2C12OC(=O)C(C)(C(O)C(O)C1O)C2C3C(=O)O` (stereo not drawn) here?
Answer: 1.88%

Question: Which “activity change, negative = inhibition” value does the source give for `COc1c(O[C@@H]2O[C@H](CO)[C@@H](O)[C@H](O)[C@H]2O)c(CCC(=O)O)cc2ccoc12` here?
Answer: -1.76%

Question: With `COc1ccc(C(=O)CC(=O)O)c2c1C=CC(C)(C)O2` as the compound, how does the “activity change, negative = inhibition” value read?
Answer: 2.82%

Question: For `C=C(C(=O)O)C1CC(O)C2(C)CCCC(C)(O)C2C1` (stereo not drawn), which “outcome” value is on record?
Answer: inactive

Question: Which “outcome” value does the source give for `COC(=O)[C@H](Cc1ccc([N+](=O)[O-])cc1)NC(=O)c1cccc2ccccc12` here?
Answer: inactive

Question: `Cc1occc1C(=O)n1ccnc1` was tested. Which “activity change, negative = inhibition” value did it give?
Answer: -11.2%

Question: `O=C(O)CCc1c(C(=O)O)[nH]c2cc(Cl)cc(Cl)c12` was tested. Which “outcome” value did it give?
Answer: inactive [at 25.7 µM]

Question: `COC(=O)C1=CO[C@@H](O[C@@H]2O[C@H](CO)[C@@H](O)[C@H](O)[C@H]2O)[C@@H]2[C@@H](C(=O)O)CC[C@H]12` was tested. Which “activity change, negative = inhibition” value did it give?
Answer: -10.8% [at 25.7 µM]

Question: With `COC(=O)[C@@H](NC(=O)[C@H](CC(C)C)NC(=O)N(Cc1ccccc1)C[C@@H](O)[C@H](Cc1ccccc1)NC(=O)OC(C)(C)C)C(C)C` as the compound, how does the outcome read?
Answer: inactive [at 11.6 µM]

Question: How did the activity change, negative = inhibition turn out when `C/C=C(\C)C(=O)OC[C@H]1O[C@@H](O[C@H]2[C@@H](O[C@H]3O[C@H](COC(=O)/C(C)=C/C)[C@@H](O)[C@H](O)[C@H]3O[C@@H]3O[C@H](CO)[C@@H](O)[C@H](OC(=O)/C(C)=C/C)[C@H]3O)O[C@H](COC(=O)/C(C)=C/C)[C@@H](O)[C@@H]2O)[C@H](O)[C@@H](O)[C@@H]1O` was run?
Answer: 2.77% [at 11.6 µM]

Question: Which “activity change, negative = inhibition” value does the source give for `O=C(O)/C=C/c1ccc2occc2c1O[C@@H]1O[C@H](CO)[C@@H](O)[C@H](O)[C@H]1O` here?
Answer: 0.299%

Question: With `COCC1OC(OC(C)(C)C2CCC3(C)C=C(C4CCC5C4(C)CC(O)C4OC(C(C)(C)O)CCC45C)CCC3O2)C(NC(C)=O)C(O)C1O` (stereo not drawn) as the compound, how does the “outcome” value read?
Answer: inactive [at 25.7 µM]

Question: With `CC(C)=CCC/C(C)=C/CO[C@@H]1O[C@H](CO[C@@H]2OC[C@](O)(CO)[C@H]2O)[C@@H](O)[C@H](O)[C@H]1O` as the compound, how does the “activity change, negative = inhibition” value read?
Answer: 4.01% [at 25.7 µM]

Question: `CN1CCN(C2=Nc3ccccc3Nc3ccc(O)cc32)CC1` was tested. Which “outcome” value did it give?
Answer: inactive

Question: How did the “outcome” value turn out when `COC(=O)C1=CO[C@@H](O[C@@H]2O[C@H](CO)[C@@H](O)[C@H](O)[C@H]2O)[C@H]2[C@@H]1[C@H](O)C[C@]2(C)O` was run?
Answer: inactive [at 25.7 µM]

Question: How did the “activity change, negative = inhibition” value turn out when `CC1=C2C(=O)C=C(CO[C@@H]3O[C@H](CO)[C@@H](O)[C@H](O)[C@H]3O)[C@@H]2[C@H]2OC(=O)[C@H](C)[C@@H]2CC1` was run?
Answer: 1.92% [at 25.7 µM]

Question: How did the “activity change, negative = inhibition” value turn out when `COc1cc(CO)ccc1O[C@@H]1O[C@H](CO)[C@@H](O)[C@H](O)[C@H]1O` was run?
Answer: -0.188%

Question: `O=C1OC(c2ccc(O)cc2)C(O)=C1Cc1ccccc1` (stereo not drawn) was tested. Which “activity change, negative = inhibition” value did it give?
Answer: -0.0975%

Question: For `C/C=C(\C)C(=O)OCC1OC(OC2OC(CO)C(O)C(O)C2O)C(O)C(O)C1O` (stereo not drawn), which “activity change, negative = inhibition” value is on record?
Answer: 2.66% [at 25.7 µM]

Question: Which “activity change, negative = inhibition” value does the source give for `O=C(/C=C/c1ccc(O)cc1)OC[C@H]1O[C@H](O[C@@]2(CO)O[C@@H](CO)[C@H](O)[C@H]2O)[C@H](O)[C@@H](O)[C@@H]1O` here?
Answer: 0.102% [at 25.7 µM]

Question: How did the “outcome” value turn out when `O=C(C[C@@H]1C(C(=O)O)=CO[C@@H](O[C@@H]2O[C@H](CO)[C@@H](O)[C@H](O)[C@H]2O)/C1=C\CO)OCCc1ccc(O)cc1` was run?
Answer: inactive [at 25.7 µM]

Question: `C=C(C)C(O)COc1ccc(CC(=O)O)cc1` (stereo not drawn) was tested. Which “activity change, negative = inhibition” value did it give?
Answer: -1.5%

Question: `NC(N)=NCCC[C@H](NC(=O)c1sccc1NS(=O)(=O)c1cccc2nsnc12)C(=O)O` was tested. Which “outcome” value did it give?
Answer: inactive

Question: For `C[C@@]12CC3(S(=O)(=O)O)OC(O1)[C@]1(COC(=O)c4ccccc4)[C@H]3C[C@]21O[C@@H]1O[C@H](CO)[C@@H](O)[C@H](O)[C@H]1O`, which “activity change, negative = inhibition” value is on record?
Answer: 4.98% [at 25.7 µM]

Question: Which “activity change, negative = inhibition” value does the source give for `C/C=C/C=C/C(O)=C1/C(=O)[C@]2(C)C3/C(=C(O)/C=C/C=C/C)C(=O)C4(C)C1[C@]1(C)O[C@@]4(O)[C@@]3(C)O[C@@]12O` here?
Answer: 4.86% [at 25.7 µM]

Question: Which activity change, negative = inhibition does the source give for `C[C@@H]1O[C@@H](O[C@@H]2[C@@H](O)[C@H](O[C@@H]3[C@@H](O)[C@@H](O)[C@H](O[C@H]4[C@H](OC(=O)[C@]56CCC(C)(C)C[C@H]5C5=CCC7[C@@]8(C)C[C@H](O)[C@H](O[C@@H]9O[C@H](C(=O)O)[C@@H](O)[C@H](O)[C@H]9O)[C@@](C)(CO)C8[C@H](O)C[C@@]7(C)[C@]5(C)C[C@H]6O)O[C@@H](CO)[C@@H]4O)O[C@H]3C)OC[C@H]2O)[C@H](O)[C@H](O)[C@H]1O` (stereo partly drawn) here?
Answer: 2.08% [at 11.6 µM]

Question: How did the “outcome” value turn out when `O=C(C[C@@H]1C(C(=O)O)=CO[C@@H](O[C@@H]2O[C@H](CO)[C@@H](O)[C@H](O)[C@H]2O)/C1=C\CO)OCCc1ccc(O)c(O)c1` was run?
Answer: inactive [at 25.7 µM]

Question: Which “outcome” value does the source give for `Nc1c(-c2ccccc2)nc(Cl)c2c(O)n[nH]c(=O)c12` here?
Answer: inactive

Question: `NC1Nc2ccccc2C1(N)CC1NC(=O)C(Cc2ccccc2)NC(=O)C(Cc2ccccc2)NC1=O` (stereo not drawn) was tested. Which “activity change, negative = inhibition” value did it give?
Answer: 2.38% [at 25.7 µM]

Question: `C=C[C@H]1[C@H](O[C@@H]2O[C@H](CO)[C@@H](O)[C@H](O)[C@H]2O)OC=C2C(=O)N3Cc4c([nH]c5ccccc5c4=O)[C@@H]3C[C@H]21` was tested. Which “activity change, negative = inhibition” value did it give?
Answer: -2.93% [at 25.7 µM]

Question: Which “outcome” value does the source give for `O=C(c1ccc(Cl)c([N+](=O)[O-])c1)N1CCN(c2ccccc2F)CC1` here?
Answer: inactive

Question: With `O=C(O)c1ccnc(-c2cc(C(=O)NCCc3ccccc3)ccn2)c1` as the compound, how does the “activity change, negative = inhibition” value read?
Answer: -17.7%

Question: With `COC(=O)[C@]1(C)CCC[C@@]2(C)C(=O)CC[C@H]3C(=O)C=C(CC[C@@H]21)C3O` (stereo partly drawn) as the compound, how does the “activity change, negative = inhibition” value read?
Answer: -0.0653%

Question: With `O=C(O)C[C@H]1CCC(=O)[C@@H]1C/C=C\CCO` as the compound, how does the “activity change, negative = inhibition” value read?
Answer: -12.1%

Question: Which “activity change, negative = inhibition” value does the source give for `C[C@H]1[C@@H](O)[C@H](O)C2[C@]3(C)C([C@@H](O)[C@H]4OC(=O)[C@@H]1[C@@]24C)[C@](C)(O)C=C[C@H]3O[C@@H]1O[C@H](CO)[C@@H](O)[C@H](O)[C@H]1O` (stereo partly drawn) here?
Answer: 1.28% [at 25.7 µM]

Question: For `CC1=COC(OC2OC(CO)C(O)C(O)C2O)C2C(CO)CC(OC(=O)/C=C/c3ccc(O)cc3)C12` (stereo not drawn), which “outcome” value is on record?
Answer: inactive [at 25.7 µM]

Question: Which “activity change, negative = inhibition” value does the source give for `COc1cc(/C=C/C(=O)O[C@@H]2C[C@](O)(C(=O)O)C[C@@H](O)[C@H]2O)ccc1O` here?
Answer: -1.36%

Question: For `COC(=O)c1ccc(OC)cc1O[C@@H]1O[C@H](CO[C@@H]2OC[C@@H](O)[C@H](O)[C@H]2O)[C@@H](O)[C@H](O)[C@H]1O`, which “outcome” value is on record?
Answer: inactive [at 25.7 µM]
